Growth inhibition data for ten compounds are collected here from PubChem BioAssay (NCI).

Assay [1] is described as follows: NCI Yeast Anticancer Drug Screen. Data for the rad50 strain (AID 155).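 Also: 0% = growth of vehicle-only cultures of the same strain.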 As to conditions: S. cerevisiae rad50 strain growth inhibition, stronger effect = higher value. Summed up:
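Cells are treated with compound, grown, and their growth is then scored against vehicle-only cultures of the same repair-deficient yeast strain.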

A short description of assay [2]: NCI Yeast Anticancer Drug Screen. Data for the mec2-1 strain (AID 157). The settings on record: S. cerevisiae mec2-1 strain, stronger effect = higher value. Summed up:
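Each compound was tested on mec2-1 yeast, a strain altered in DNA damage repair or cell cycle control. Growth inhibition is reported relative to vehicle.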

Assay [3] in a line: NCI Yeast Anticancer Drug Screen. Data for the sgs1 mgt1 strain (AID 161).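 Also: 0% = growth of cultures given vehicle only.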 As to conditions: S. cerevisiae sgs1 mgt1 strain, stronger effect = higher value. Summed up:
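Inhibition of yeast growth, normalised to vehicle-treated controls, is reported for a strain bearing genetic alterations in DNA damage repair.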

Assay [4] can be described thus: NCI Yeast Anticancer Drug Screen. Data for the cln2 rad14 strain (AID 165).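 Also: 0% = growth equal to vehicle treated cultures.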 As to conditions: S. cerevisiae cln2 rad14 strain, stronger effect = higher value. Summed up:
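Test compounds were added to cln2 rad14 yeast cultures; inhibition of growth was then determined by comparison with vehicle treatment.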

The nature of assay [5]: NCI Yeast Anticancer Drug Screen. Data for the bub3 strain (AID 167). The settings on record: S. cerevisiae bub3 mutant strain, stronger effect = higher value. Summed up: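 Part of a panel of yeast mutants defective in DNA damage repair or cell cycle regulation. Each strain is grown with compound, and inhibition is calculated relative to solvent-treated cultures.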
The nature of assay [6]: NCI Yeast Anticancer Drug Screen. Data for the mlh1 rad18 strain (AID 175). As to conditions: S. cerevisiae mlh1 rad18 strain growth inhibition, stronger effect = higher value. In a few lines:
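Inhibition values reflect reduced growth of mutant yeast versus vehicle-treated controls following compound exposure; the mutations affect DNA damage repair.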

[7] abbreviates: at 5.0 µM (retest, dose inferred, filed as 0.5).
Setting [8] is: at 50.0 µM (retest, dose inferred, filed as 5.0).

Compounds without any hit were thinned out: in the full panel of roughly 79,000, 15% have a hit. Values without a mark were called inactive. Active and inactive are the calls of the source. Rule as the data show it: active = growth inhibition above about 70%; inactive = the rest.

Turning to `Cc1nc2ccc(N=Nc3c(O)ccc4ccccc34)cc2[nH]1`, the growth inhibition was -6% in assay [1] (setting [7]); 30% in assay [1] (setting [8]); 85.3% (active) in assay [1] (at 50.0 µM); -7% in assay [2] (setting [7]); 20% in assay [2] (setting [8]); 77.1% (active) in assay [2] (at 50.0 µM). The growth inhibition in assay [3] (setting [7]) was 11%; in assay [3] (setting [8]), 35%; in assay [3] (at 50.0 µM) it was 91.7% (active); in assay [4] (setting [7]), -12%; in assay [4] (setting [8]), 17%; in assay [4] (at 50.0 µM), 72.3% (active). Also, the growth inhibition is -4% in assay [5] (setting [7]); 77% (active) in assay [5] (setting [8]); 86.2% (active) in assay [5] (at 50.0 µM); -33% in assay [6] (setting [7]); 66% in assay [6] (setting [8]); 82.5% (active) in assay [6] (at 50.0 µM).

As for `C/C=C(\C)C(=O)OC1C2C(C)=CC(=O)C(O)C2(C)C2C3(O)OCC24C1OC(=O)C(O)C4C(C)C3O` (stereo not given), the growth inhibition in assay [1] (setting [7]) was -2%; in assay [1] (setting [8]) it was 54%; in assay [1] (at 50.0 µM), 84.2% (active); in assay [2] (setting [7]), 15%; in assay [2] (setting [8]) it was 30%; in assay [2] (at 50.0 µM), 72.5% (active). The growth inhibition in assay [3] (setting [7]) is 9%; in assay [3] (setting [8]), 42%; in assay [3] (at 50.0 µM), 71.7% (active); in assay [4] (setting [7]), 8%; in assay [4] (setting [8]) it was 67%; in assay [4] (at 50.0 µM), 78.5% (active). Besides, the growth inhibition in assay [5] (setting [7]) is -13%; in assay [5] (setting [8]) it was 51%; in assay [5] (at 50.0 µM), 75.8% (active); in assay [6] (setting [7]), -33%; in assay [6] (setting [8]) it was 66%; in assay [6] (at 50.0 µM), 34.5%.

In the case of `O=[N+]([O-])/C(Cl)=C(\Sc1ccccc1)C(Cl)=C(Cl)Cl`, the growth inhibition in assay [1] (setting [7]) was 100% (active); in assay [1] (setting [8]) it was 99% (active); in assay [1] (at 50.0 µM), 89.8% (active); in assay [2] (setting [7]), 100% (active); in assay [2] (setting [8]) it was 100% (active); in assay [2] (at 50.0 µM) it was 93.4% (active). Further, the growth inhibition was 99% (active) in assay [3] (setting [7]); 99% (active) in assay [3] (setting [8]); 90.6% (active) in assay [3] (at 50.0 µM); 99% (active) in assay [4] (setting [7]); 99% (active) in assay [4] (setting [8]); 91.9% (active) in assay [4] (at 50.0 µM). Also, the growth inhibition in assay [5] (setting [7]) was 99% (active); in assay [5] (setting [8]), 99% (active); in assay [5] (at 50.0 µM) it was 91.8% (active); in assay [6] (setting [7]), 100% (active); in assay [6] (setting [8]) it was 99% (active); in assay [6] (at 50.0 µM), 86.8% (active).

`CCC(c1ccc(Cl)cc1)C(C#N)c1ccc(Cl)cc1` (stereo not given): the growth inhibition is 10% in assay [1] (setting [7]); 55% in assay [1] (setting [8]); 84.3% (active) in assay [1] (at 50.0 µM); -1% in assay [2] (setting [7]); 33% in assay [2] (setting [8]); 61.5% in assay [2] (at 50.0 µM). The growth inhibition in assay [3] (setting [7]) is -3%; in assay [3] (setting [8]), 46%; in assay [3] (at 50.0 µM), 68.1%; in assay [4] (setting [7]) it was -8%; in assay [4] (setting [8]), 12%; in assay [4] (at 50.0 µM), 11.4%. Further, the growth inhibition in assay [5] (setting [7]) was 6%; in assay [5] (setting [8]), 44%; in assay [5] (at 50.0 µM), 41.8%; in assay [6] (setting [7]) it was 2%; in assay [6] (setting [8]) it was 52%; in assay [6] (at 50.0 µM), 76.4% (active).

On to `CC1(C(=O)O)CCC2(C)CCC3(C)C(=CC(=O)C4C5(C)CCC(O)C(C)(C)C5CCC43C)C2C1` (stereo not given), for which the growth inhibition is 12% in assay [1] (setting [7]); 61% in assay [1] (setting [8]); 52.4% in assay [1] (at 50.0 µM); 23% in assay [2] (setting [7]); 78% (active) in assay [2] (setting [8]); 64.8% in assay [2] (at 50.0 µM). For the same compound, the growth inhibition in assay [3] (setting [7]) is 10%; in assay [3] (setting [8]), 74% (active); in assay [3] (at 50.0 µM), 65%; in assay [4] (setting [7]), 30%; in assay [4] (setting [8]), 84% (active); in assay [4] (at 50.0 µM), 75.7% (active). For the same compound, the growth inhibition in assay [5] (setting [7]) was 29%; in assay [5] (setting [8]) it was 78% (active); in assay [5] (at 50.0 µM), 60.5%; in assay [6] (setting [7]), 18%; in assay [6] (setting [8]), 80% (active); in assay [6] (at 50.0 µM) it was 71.3% (active).

As to `Brc1ccc(N2COc3ccc4ccccc4c3C2)cc1`, the growth inhibition in assay [1] (setting [7]) was 9%; in assay [1] (setting [8]), -23%; in assay [1] (at 50.0 µM) it was 19.2%; in assay [2] (setting [7]) it was 19%; in assay [2] (setting [8]), -1%; in assay [2] (at 50.0 µM) it was 35.5%. Besides, the growth inhibition in assay [3] (setting [7]) was 16%; in assay [3] (setting [8]), -4%; in assay [3] (at 50.0 µM), 62.4%; in assay [4] (setting [7]), -17%; in assay [4] (setting [8]), -3%; in assay [4] (at 50.0 µM), 0.95%. Also, the growth inhibition in assay [5] (setting [7]) is 9%; in assay [5] (setting [8]), -3%; in assay [5] (at 50.0 µM), 77.9% (active); in assay [6] (setting [7]) it was 16%; in assay [6] (setting [8]), 2%; in assay [6] (at 50.0 µM) it was 46.4%.

As for `Cc1ccc(Nc2nc(C)c(C(/C=C/c3ccc4c(c3)OCO4)=N/Nc3ccc([N+](=O)[O-])cc3[N+](=O)[O-])s2)c([N+](=O)[O-])c1`, the growth inhibition is 43% in assay [1] (setting [7]); 43% in assay [1] (setting [8]); 53.5% in assay [1] (at 50.0 µM); 36% in assay [2] (setting [7]); 36% in assay [2] (setting [8]); 69% in assay [2] (at 50.0 µM). The growth inhibition is 37% in assay [3] (setting [7]); 37% in assay [3] (setting [8]); 89.5% (active) in assay [3] (at 50.0 µM); 23% in assay [4] (setting [7]); 23% in assay [4] (setting [8]); 68.2% in assay [4] (at 50.0 µM). In addition, the growth inhibition in assay [5] (setting [7]) was 33%; in assay [5] (setting [8]), 33%; in assay [5] (at 50.0 µM), 67.7%; in assay [6] (setting [7]) it was 37%; in assay [6] (setting [8]) it was 37%; in assay [6] (at 50.0 µM) it was 81.7% (active).

Consider `CCN(CC)CCOc1ccc(-c2cc(-c3ccccc3)nc(N)n2)cc1`, for which the growth inhibition in assay [1] (setting [7]) was 49%; in assay [1] (setting [8]) it was 98% (active); in assay [1] (at 50.0 µM), 76.5% (active); in assay [2] (setting [7]), 58%; in assay [2] (setting [8]), 99% (active); in assay [2] (at 50.0 µM), 79.5% (active). Moreover, the growth inhibition was 44% in assay [3] (setting [7]); 91% (active) in assay [3] (setting [8]); 85.2% (active) in assay [3] (at 50.0 µM); 73% (active) in assay [4] (setting [7]); 93% (active) in assay [4] (setting [8]); 59.3% in assay [4] (at 50.0 µM). The growth inhibition in assay [5] (setting [7]) was 58%; in assay [5] (setting [8]), 92% (active); in assay [5] (at 50.0 µM) it was 81.3% (active); in assay [6] (setting [7]) it was 55%; in assay [6] (setting [8]) it was 99% (active); in assay [6] (at 50.0 µM), 77.8% (active).

`N#C/C(=C1C=C/C(=N/O)c2ccccc2/1)c1ccc(Cl)cc1`: the growth inhibition in assay [1] (setting [7]) was 11%; in assay [1] (setting [8]), 17%; in assay [1] (at 50.0 µM), 56%; in assay [2] (setting [7]), -6%; in assay [2] (setting [8]), 26%; in assay [2] (at 50.0 µM), 77.3% (active). The growth inhibition in assay [3] (setting [7]) was 1%; in assay [3] (setting [8]) it was 1%; in assay [3] (at 50.0 µM) it was 60.8%; in assay [4] (setting [7]) it was -1%; in assay [4] (setting [8]), 6%; in assay [4] (at 50.0 µM), 41.1%. The growth inhibition in assay [5] (setting [7]) is -4%; in assay [5] (setting [8]) it was 61%; in assay [5] (at 50.0 µM), 34.5%; in assay [6] (setting [7]), -9%; in assay [6] (setting [8]), 28%; in assay [6] (at 50.0 µM), 72.6% (active).

Turning to `Cc1ccc(C(=O)C(CN(C)C)CN(C)C)cc1C`, the growth inhibition in assay [1] (setting [7]) is 29%; in assay [1] (setting [8]) it was 83% (active); in assay [1] (at 50.0 µM) it was 87.6% (active); in assay [2] (setting [7]), 12%; in assay [2] (setting [8]), 90% (active); in assay [2] (at 50.0 µM), 90.2% (active). The growth inhibition in assay [3] (setting [7]) is 9%; in assay [3] (setting [8]), 88% (active); in assay [3] (at 50.0 µM), 90.1% (active); in assay [4] (setting [7]) it was 24%; in assay [4] (setting [8]) it was 51%; in assay [4] (at 50.0 µM), 58.1%. For the same compound, the growth inhibition is 20% in assay [5] (setting [7]); 94% (active) in assay [5] (setting [8]); 87.5% (active) in assay [5] (at 50.0 µM); 14% in assay [6] (setting [7]); 91% (active) in assay [6] (setting [8]); 87.8% (active) in assay [6] (at 50.0 µM).
